# Source: PMC5540273 (PLoS ONE, 2017)
# What was measured:
# Settings in all cases: concentration: 1 μM,replicates: in singlicate; n = 1
# PLK2 = test system: PLK2
# PLK3 = test system: PLK3
# PLK4 = test system: PLK4
# PRKCD = test system: PRKCD
# PRKCE = test system: PRKCE
# PRKCH = test system: PRKCH
# PRKCI = test system: PRKCI
# PRKCQ = test system: PRKCQ
# PRKD1 = test system: PRKD1
# PRKD2 = test system: PRKD2
# PRKD3 = test system: PRKD3
# PRKG1 = test system: PRKG1
# PRKG2 = test system: PRKG2
# PRKR = test system: T1, PRKR
# T1 construct: gene EIF2AK2
# PRKX = test system: PRKX
# PRP4 = test system: PRP4
# PYK2 = test system: T2, PYK2
# T2 construct: gene PTK2B
# QSK = test system: QSK
# RAF1 = test system: RAF1
# RET = test system: RET
# 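Also: KINOMEscan kinase panel screen.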
SMILES,%Inh (PLK2) [%],%Inh (PLK3) [%],%Inh (PLK4) [%],%Inh (PRKCD) [%],%Inh (PRKCE) [%],%Inh (PRKCH) [%],%Inh (PRKCI) [%],%Inh (PRKCQ) [%],%Inh (PRKD1) [%],%Inh (PRKD2) [%],%Inh (PRKD3) [%],%Inh (PRKG1) [%],%Inh (PRKG2) [%],%Inh (PRKR) [%],%Inh (PRKX) [%],%Inh (PRP4) [%],%Inh (PYK2) [%],%Inh (QSK) [%],%Inh (RAF1) [%],%Inh (RET) [%]
COC(=O)c1cccc(NC(=O)NC2CCN(c3ccnc(Nc4cc(OC)c(OC)c(OC)c4)n3)C2)c1 (stereo not drawn) [GSK1379767],0,0,38,0,18,7,19,0,0,5,0,0,7,19,5,44,0,0,7,11
OCCn1cc(-c2cnc3nnn(Cc4ccc5ncccc5c4)c3n2)cn1,0,50,4,0,49,0,0,0,5,0,0,0,0,0,0,0,0,0,0,0
CC(=O)Nc1nc2cnc(Nc3cc(NC(=O)c4cccc(CC(C)(C)C#N)c4)ccc3C)nc2s1,0,3,18,13,0,14,5,11,0,0,0,0,17,0,35,6,9,0,99.5,99.7
Cn1cc(-c2cccc3c(N)c(C(N)=O)nnc23)cn1,13,17,26,24,10,36,24,53,0,15,21,39,11,0,3,1,9,3,0,12
COc1cccc(OC)c1C(=O)Nc1cccc(-c2nn3ccccc3c2-c2ccnc(Nc3cccc(F)c3)n2)c1 [GSK361065],10,0,16,26,14,11,21,17,17,1,2,11,0,0,0,0,8,0,29,90.1
CNC(=O)c1ccccc1Nc1nc(Nc2cccc(CS(C)(=O)=O)c2)ncc1C.O=CO [GSK1520489],68,17,100,13,77,0,17,42,0,6,13,0,8,28,0,82,99.5,22,2,100
CC(C)c1nc(-c2cccc(NS(=O)(=O)c3ccccc3)c2)c(-c2ccnc(Nc3ccc4c(c3)CN(C)CC4)n2)s1 [GSK1649598],0,0,99.8,0,0,0,45,11,93.9,99.9,100,0,0,29,5,8,48,49,87,95.4
C[C@@H](Oc1cc(-n2cnc3cc(-c4ccncc4)ccc32)sc1C(N)=O)c1ccccc1Cl [GSK479719],99.5,,29,0,18,12,0,2,0,0,16,3,2,0,2,14,13,9,13,36
